The list is not random: actives were taken first. Their share in the collection is about 9.2%.
ELG1 genotox: induces genotoxicity in HEK293T cells with luciferase-tagged ELG1; HEK293T ELG1-luciferase reporter, luminescence, 16 h; hit rate 1.3% among 330,000; AID 504466; Potency, µM (titrated, usually from 46 µM), most hits filed as activators; note: nearly all actives have a fitted effect of over 60% in size
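After overnight (16 hr) compound treatment at 37 °C, ELG1-luciferase HEK293T cells were lysed with ONE-Glo; luminescence quantified 30 min later at room temperature.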
NPC1 prom act: NPC1 promoter activation; Huh7 NPC1 promoter luciferase reporter, 24 h; Potency, µM (titrated, usually from 9.22 µM), actives largely listed as activators; hit rate 2.4% among 320,000; AID 485313; note: nearly all actives have a fitted effect of over 60% in size
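Huh7 cells stably carrying NPC1 promoter–luciferase, plated in Opti-MEM with 10% FBS for 2 h, were exposed to compound in DMSO for 24 h at 37 °C; luciferase reagent was added for 10 min and luminescence read.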
FLuc counter: inhibits or activates purified firefly luciferase, miR-21 counter-screen; purified FLuc, Km substrates, luminescence inhibition; AID 588342; hit rate 6.9% among 360,000; P08659; Potency, µM (series often up to 57.5 µM), actives largely listed as inhibitors; note: nearly all actives have a fitted effect of over 55% in size
Target sequence (P08659 whole entry, looked up): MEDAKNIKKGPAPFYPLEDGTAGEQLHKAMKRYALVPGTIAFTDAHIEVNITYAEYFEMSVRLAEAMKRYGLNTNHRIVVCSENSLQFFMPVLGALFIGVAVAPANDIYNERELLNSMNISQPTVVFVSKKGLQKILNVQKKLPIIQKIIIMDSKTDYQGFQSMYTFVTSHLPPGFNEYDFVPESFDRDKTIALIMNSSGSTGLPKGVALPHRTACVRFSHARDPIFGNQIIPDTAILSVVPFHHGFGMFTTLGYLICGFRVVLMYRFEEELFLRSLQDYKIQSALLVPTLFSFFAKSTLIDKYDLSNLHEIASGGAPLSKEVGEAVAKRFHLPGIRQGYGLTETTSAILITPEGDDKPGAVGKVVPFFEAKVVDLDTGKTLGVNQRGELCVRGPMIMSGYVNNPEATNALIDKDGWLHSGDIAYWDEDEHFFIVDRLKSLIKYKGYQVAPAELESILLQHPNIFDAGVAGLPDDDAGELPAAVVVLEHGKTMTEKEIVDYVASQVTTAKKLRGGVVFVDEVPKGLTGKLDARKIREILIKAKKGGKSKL
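Purified P. pyralis luciferase (10nM final) with 10uM D-luciferin and 10uM ATP (Km levels) in 50mM Tris acetate pH 7.5, 10mM Mg acetate, 0.01% Tween-20, 0.05% BSA; qHTS 6-point titration, ~60 µM downward; luminescence read.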
ELG1 DNA repair: inhibitors of ELG1-dependent DNA repair in HEK293T cells. hit rate 2.3% among 330,000. Potency, µM (highest dose often 46.1 µM), actives largely listed as inhibitors. HEK293T ELG1-luciferase reporter, luminescence, 16 h; DNA damage induced by 5-fluorouridine; note: nearly all actives have a fitted effect of over 55% in size
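Cells (2,000 per well) received 5-fluorouridine plus test compound or DMSO and were incubated 16 hr at 37 °C, 5% CO2. Luciferase activity was read by luminescence 30 min after ONE-Glo addition; signal suppression marked inhibition of damage-induced ELG1 function.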
Rab9 prom act: Rab9 promoter activation; Huh7 Rab9 promoter-luciferase reporter, luminescence, 24 h; Potency, µM (highest dose often 9.22 µM), usual class: activators; hit rate 2.8% among 320,000; AID 485297; note: nearly all actives have a fitted effect of over 60% in size
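Luminescence read-out: Huh7 cells stably expressing Rab9-luciferase, treated 24 h with compound at 37 °C, then lysed with luciferase reagent for 10 min at ambient before reading.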
SMN2 splice enh: increases expression of the SMN2 splice variant | HEK293 SMN2-luciferase splicing reporter, luminescence, 30-36 h | Potency, µM (titrated, usually from 46.1 µM), usual class: activators | hit rate 2.8% among 210,000 | AID 1458; note: nearly all actives have a fitted effect of over 55% in size
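HEK293 cells carry an SMN2 minigene-luciferase reporter in which exon 7 inclusion puts luciferase in frame. Cells were seeded at 2000 cells/well, attached for 10-12 hours, then exposed to compounds for 30-36 hours at 37C before ONE-Glo luminescence.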
Each line names hits and unclear results; the compound was inactive in the other large screens. Calls come from the whole dose curve; as a rule, active = well fitted curve in the direction sought with a large enough effect; inconclusive = small, poorly fitted or top-dose-only effect, or another doubt; inactive = no such curve, though single readings can be large; an effect the other way counts as inactive or inconclusive.

Cc1cccc(C)c1NC(=O)CN(C)C(=O)c1cccc(S(=O)(=O)N2CCN(c3ccc(F)cc3)CC2)c1	none (no result: SMN2 splice enh)
O=C(Nc1cccc(F)c1)c1ccc2c(c1)OCO2	ELG1 genotox 5.2µM, NPC1 prom act 2.8µM, FLuc counter 11µM, ELG1 DNA repair inconclusive, Rab9 prom act 1.6µM, SMN2 splice enh 6.3µM
COc1ccc(NC(=O)c2cc(C(C)C)on2)cc1OC	ELG1 genotox inconclusive, FLuc counter inconclusive, ELG1 DNA repair inconclusive
O=C(NNC(=O)c1ccc(F)cc1F)c1ccc2c(c1)OCO2	ELG1 genotox inconclusive, FLuc counter inconclusive, ELG1 DNA repair inconclusive, Rab9 prom act 3.2µM, SMN2 splice enh inconclusive
Brc1ccc(-c2noc(C3CCCCC3)n2)cc1	ELG1 genotox inconclusive, NPC1 prom act inconclusive, FLuc counter 6.75µM, ELG1 DNA repair inconclusive, Rab9 prom act 2.82µM (no result: SMN2 splice enh)
O=c1cc2oc3cc(O)c(O)cc3c(-c3ccccc3O)c-2cc1O	FLuc counter inconclusive, ELG1 DNA repair inconclusive (no result: SMN2 splice enh)
CSc1ccc(CCNC(=O)C(C)n2nc(C)c3sc4ccccc4c3c2=O)cc1 (stereo not given)	FLuc counter 13.5µM (no result: ELG1 genotox, NPC1 prom act, ELG1 DNA repair, Rab9 prom act, SMN2 splice enh)
COc1ccc2c(Sc3ccccc3)c(C(=O)NCCN(C)C)[nH]c2c1	FLuc counter 4.8µM (no result: ELG1 genotox, NPC1 prom act, ELG1 DNA repair, Rab9 prom act, SMN2 splice enh)
COc1ccccc1CC(=O)NCC1CCCO1 (stereo not given)	none (no result: ELG1 genotox, NPC1 prom act, ELG1 DNA repair, Rab9 prom act)
COC(CN(C)C(=O)c1cn(C)c2ccc(S(=O)(=O)N(C)C3CCCCC3)cc2c1=O)OC	none (no result: SMN2 splice enh)
O=C(Oc1ccc(C(=S)N2CCCCC2)cc1)c1ccccc1	FLuc counter inconclusive (no result: SMN2 splice enh)
O=C(CNC(=O)c1ccccc1F)NCCc1ccccc1F	ELG1 DNA repair inconclusive (no result: FLuc counter, SMN2 splice enh)
Cc1ccc(Cn2cc(C(=O)c3ccc4c(c3)OCO4)c(=O)c3cc(C)ccc32)cc1	none (no result: ELG1 genotox, NPC1 prom act, ELG1 DNA repair, Rab9 prom act)
COc1ccc(C(=O)Nc2nc3ccccc3[nH]2)cc1	ELG1 genotox inconclusive, NPC1 prom act 0.11µM, FLuc counter 0.19µM, ELG1 DNA repair inconclusive, Rab9 prom act inconclusive (no result: SMN2 splice enh)
COc1ccccc1N1CCN(C(=O)c2ccc(-c3nc4ccccc4s3)o2)CC1	FLuc counter 13.5µM, ELG1 DNA repair inconclusive (no result: SMN2 splice enh)
COc1ccc(S(=O)(=O)N(C)C[C@H]2Oc3c(NS(=O)(=O)c4ccc(F)cc4)cccc3C(=O)N([C@H](C)CO)C[C@@H]2C)cc1	none (no result: NPC1 prom act, FLuc counter, Rab9 prom act, SMN2 splice enh)
CCCCOc1ncnc2c1[nH]c1ccccc12	FLuc counter 11µM, ELG1 DNA repair inconclusive
Cc1cccc(-c2cc3nc(C)cc(N4CC(C)CC(C)C4)n3n2)c1 (stereo not given)	ELG1 DNA repair inconclusive
CCCc1cc(C(=O)NCc2ccccc2)no1	ELG1 genotox 23µM, FLuc counter inconclusive, ELG1 DNA repair inconclusive, SMN2 splice enh inconclusive
COc1ccc(OC)c(Nc2cc(C(=O)NCc3ccccc3)c3ccccc3n2)c1	none (no result: ELG1 genotox, NPC1 prom act, ELG1 DNA repair, Rab9 prom act)
COc1ccc(CN2COc3ccc4c(-c5ccccc5)cc(=O)oc4c3C2)cc1	none (no result: ELG1 genotox, NPC1 prom act, ELG1 DNA repair, Rab9 prom act, SMN2 splice enh)
CC(C)c1nnc(NC(=O)CCC(=O)NCc2ccc(F)cc2)s1	none (no result: SMN2 splice enh)
Oc1ccc(-c2cccc(-c3ccc(O)cc3)n2)cc1	FLuc counter 17µM, ELG1 DNA repair inconclusive, SMN2 splice enh inconclusive
O=C(NCCc1ccccc1Cl)c1ccc2c(c1)nc1n2CCOC1	FLuc counter 4.8µM (no result: ELG1 genotox, NPC1 prom act, ELG1 DNA repair, Rab9 prom act, SMN2 splice enh)
COc1ccc(/C=N/NC(=O)c2nc(-c3ccccc3)cc(-c3ccccc3)n2)cc1O	FLuc counter 1.5µM, ELG1 DNA repair 6.5µM
COc1cc(C(=O)Nc2cc(-c3nc4cc(C)ccc4o3)ccc2C)cc(OC)c1OC	ELG1 genotox inconclusive, NPC1 prom act inconclusive, FLuc counter 0.27µM, Rab9 prom act inconclusive, SMN2 splice enh inconclusive
O=C(NCC(F)(F)F)c1ccc(S(=O)(=O)Nc2ccccc2N2CCCC2)cc1	none (no result: NPC1 prom act, FLuc counter, Rab9 prom act, SMN2 splice enh)
O=C(CCC1CCCCC1)Nc1ccccc1O	ELG1 genotox 10.3µM, NPC1 prom act inconclusive, FLuc counter 21.3µM, ELG1 DNA repair inconclusive, Rab9 prom act inconclusive, SMN2 splice enh inconclusive
Nc1ccc2nc(CCc3ccccc3)[nH]c2c1	FLuc counter inconclusive, ELG1 DNA repair inconclusive, Rab9 prom act inconclusive, SMN2 splice enh inconclusive
CCOc1ccc(CCNC(=O)CSCc2nc(-c3cccc(C)c3)oc2C)cc1OCC	none (no result: ELG1 genotox, NPC1 prom act, ELG1 DNA repair, Rab9 prom act)
O=C1N[C@H](Cc2ccccc2)COC(=O)[C@H](Cc2ccc(F)cc2)CC/C=C/C[C@@H]1CC(=O)N(CCO)Cc1ccccc1	ELG1 DNA repair 21µM (no result: NPC1 prom act, FLuc counter, Rab9 prom act, SMN2 splice enh)
O=C1N[C@H](Cc2ccccc2)COC(=O)[C@H](Cc2ccc(F)cc2)C/C=C\C[C@@H]1CC(=O)N(CCO)Cc1ccccc1	ELG1 DNA repair inconclusive (no result: NPC1 prom act, FLuc counter, Rab9 prom act, SMN2 splice enh)
Cc1ccc(Cn2c(/C=C/c3ccco3)nc3ccccc32)cc1	ELG1 genotox inconclusive, NPC1 prom act inconclusive, FLuc counter 11µM, ELG1 DNA repair inconclusive, Rab9 prom act inconclusive (no result: SMN2 splice enh)
CCC(C)n1c(=O)c2sccc2n2c(CCCC(=O)Nc3ccc(F)cc3)nnc12 (stereo not given)	none (no result: ELG1 genotox, NPC1 prom act, ELG1 DNA repair, Rab9 prom act, SMN2 splice enh)
CCOCCCNc1ccc(N2C(=O)CCCC2=O)cc1[N+](=O)[O-]	none (no result: SMN2 splice enh)
Cc1ccccc1-c1nn(-c2ccc(F)cc2F)cc1CNCC(C)O (stereo not given)	none (no result: SMN2 splice enh)
COc1ccc(/C=C2\SC(=S)N(CCCC(=O)Nc3ccccn3)C2=O)cc1OC	ELG1 DNA repair 16.4µM
Cc1ccc(SCC(=O)N=C2NC(=O)CS2)cc1	FLuc counter 15µM (no result: SMN2 splice enh)
CS(=O)(=O)c1ccc(C(=O)Nc2ccc(-c3nc4ccccc4[nH]3)cc2)cc1	NPC1 prom act inconclusive, ELG1 DNA repair inconclusive, Rab9 prom act 2.51µM (no result: SMN2 splice enh)
